# This is part of a sample that, as a whole, favours compounds with a hit. Of some 83,000 tested, about 20% had one in any assay.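 Activity criterion: percent growth below 10, measured after cells in 96-well plates were exposed to a single compound concentration for 48 hours.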 Active and inactive are the calls of the source.
# Tested on: T-47D breast
# Experiment: NCI-60 one-dose screen, 48 h (100 = growth as untreated, 0 = no growth, -100 = all killed)
# Conditions: 10 µM unless noted
row,SMILES,growth
1,CCOc1cccc(/C(N)=N/C(N)=N/c2nc3ccccc3s2)c1,73.1% (inactive)
2,Cc1ccc2c(n1)C(=O)C(Cl)=C(Nc1cc(C(F)(F)F)cc(C(F)(F)F)c1)C2=O,-9.18% (active)
3,CC(C)(C)OC(=O)NCc1ccc(CNc2c([N+](=O)[O-])cnc3ccccc23)cc1,28.1% (inactive)
4,C#CCOc1cccc(-c2nc(N)nc(Nc3ccccc3SSc3ccccc3Nc3nc(N)nc(-c4cccc(OCC#C)c4)n3)n2)c1,40.5% (inactive)
5,CN1CCN(c2ccc(Nc3nc(NCCNS(=O)(=O)c4ccccc4)c4sccc4n3)cc2)CC1,86.3% (inactive)
6,C=C(C=O)[C@@H]1CC[C@]2(C(=O)O)CC[C@]3(C)C(CC[C@@H]4[C@@](C)(CCC#N)[C@H](C(=C)C=O)CC[C@]43C)[C@@H]12 (stereo not given in full),28.1% (inactive)
7,O=C(CSc1nc2ccccc2c(=O)n1-c1ccccc1)N/N=C/c1ccc(Oc2ccc(Br)cc2)cc1,82.4% (inactive)
8,CC(C)C(/C=C/c1[nH]ncc1-c1cc(Cl)ccc1O)N1CCOCC1 (stereo not given),94.9% (inactive)
9,N#Cc1c(-c2cccs2)cc(-c2cnccn2)nc1SCC(=O)N/N=C/c1ccc(Cl)cc1,93.8% (inactive)
10,CN1CCN(c2ccc(Nc3nc(NCCCNS(=O)(=O)c4ccc(Cl)cc4)c4sccc4n3)cc2)CC1,11.6% (inactive)
11,O=C1[C@@H]2Cc3c([nH]c4ccccc34)[C@H](c3ccc(Br)cc3)N2C(=O)CN1C1CCN(Cc2c(Cl)cccc2Cl)CC1,88.5% (inactive)
12,COc1ccc(NC(=O)CCCCCCNC(=O)C(O)(O)C(F)(F)F)cc1,18.7% (inactive)
13,CCCCSC1=C(Cl)CN(c2ccc(Cl)cc2)C1=O,72.7% (inactive)
14,CN(C)CCCOc1ccc(C(=C(c2ccccc2)C2CCCC2)c2ccc(OCCCN(C)C)cc2)cc1,-76.6% (active)
15,CN1CCN(c2ccc(Nc3nc(NCCCNS(=O)(=O)c4cccc5ccccc45)c4sccc4n3)cc2)CC1,-2.47% (active)
16,CCN(CC)c1ccc(/C=N/NC(=O)c2ccc(S(N)(=O)=O)cc2)cc1,26% (inactive)
17,C#C[C@]1(O)CC[C@H]2[C@@H]3CC=C4c5sc(Nc6cc(C)cc(C)c6)nc5CC[C@]4(C)[C@H]3CC[C@@]21C,33.8% (inactive)
18,CN(C)c1ccc(-c2cc(-c3c[nH]c4ccccc34)nc(N)c2C#N)cc1,39.9% (inactive)
19,C#C[C@]1(O)CC[C@H]2[C@@H]3CC=C4c5sc(Nc6cc(Cl)ccc6OC)nc5CC[C@]4(C)[C@H]3CC[C@@]21C,31.2% (inactive)
20,Cc1cc(=O)[nH]c(O)c1C#N,105% (inactive)

row,SMILES,growth
1,Cc1ccc(C(=O)CSc2nc3ccccc3c(=O)n2C)cc1,76.2% (inactive)
2,O=C(NCCNc1cc(-c2cn(-c3ccccc3)nc2-c2cccc(O)c2)ccn1)Nc1cc(C(F)(F)F)cc(C(F)(F)F)c1,90.5% (inactive)
3,N/C(=N\C(N)=N\c1nc2ccccc2s1)c1ccc(Cl)cc1,68.3% (inactive)
4,C#CCN(C)CCCOc1ccc(NCc2ccc(/C=C/C(=O)NO)cc2)cc1Cl,1.04% (active)
5,C#CCOc1ccccc1/C=N/Nc1nc(-c2ccc(Cl)cc2)cs1,71.9% (inactive)
6,O=S(=O)(NCCCNc1nccc(-c2[nH]c(-c3ccccc3)nc2-c2ccc(F)c(O)c2)n1)c1cccc(F)c1,73.4% (inactive)
7,O=C(CSc1nc2ccccc2c(=O)n1CCc1ccccc1)Nc1ccc(S(=O)(=O)Nc2ccc(Cl)nn2)cc1,88.6% (inactive)
8,Nc1nc(=O)n([C@H]2C[C@H](O)[C@@H](CO)O2)cc1C=O,113% (inactive)
9,O=C(Nc1ccc(Cl)c(C(F)(F)F)c1)Nc1ccc2c(ccn2C(=O)c2cccc(F)c2)c1,0.647% (active)
10,CCN1CCN(c2ccc(NC(=O)Nc3ccc4c(ccn4-c4ccnc(C(=O)NC)c4)c3)cc2C(F)(F)F)CC1,90.5% (inactive)
11,O=C(CCCCCCN1CC(=O)N2[C@@H](c3ccccc3Br)c3[nH]c4ccccc4c3C[C@H]2C1=O)NO,19.2% (inactive)
12,COc1ccc2[nH]cc(-c3nc(N)nnc3-c3cn(C)c4ccc(Br)cc34)c2c1,29.3% (inactive)
13,C#Cc1nc(/C=C\CCCCCCC(=O)NO)cs1,42.3% (inactive)
14,CC(=O)OC[C@]12CC[C@@H](C(=O)/C=C/c3cccnc3)[C@@H]1[C@H]1CC[C@@H]3[C@@]4(C)CC[C@H](OC(C)=O)C(C)(C)[C@@H]4CC[C@@]3(C)[C@]1(C)CC2,-16.7% (active)
15,C[C@@H]1OCC2(CCN(c3cnc(C(=O)Nc4cc(F)cc5cccnc45)cn3)CC2)[C@@H]1N,37.1% (inactive)
16,CC1=C(C)C(=O)C(Nc2ccc(C)c(C)c2)=C(Br)C1=O,41.6% (inactive)
17,Cc1ccccc1Nc1nc(SC(C)C)nc(-c2ccccc2)c1C#N,88.1% (inactive)
18,O=C1c2ccccc2C23C(=C(c4cncnc4)c4ccccc42)CCCN13 (stereo not given),93.3% (inactive)
19,CC1=C(C)C(=O)C(Nc2cccc(C(=O)OC(C)(C)C)c2)=C(Cl)C1=O,4.99% (active)
20,CC(=O)Nc1cc(N2CCOCC2)c2nc(NC(=O)c3[nH]c(C)c(Cl)c3Cl)sc2c1,46.9% (inactive)

# Reference: PubChem BioAssay (NCI)
